Among the test systems are SR leukemia; RPMI-8226 leukemia; OVCAR-8 ovarian; OVCAR-5 ovarian; SK-OV-3 ovarian; IGROV1 ovarian; OVCAR-3 ovarian; HS 578T breast; NCI/ADR-RES ovarian; OVCAR-4 ovarian.
Test in all cases: NCI-60 one-dose screen, 48 h (100 = growth as untreated, 0 = no growth, -100 = all killed)
What all share (settings): 10 µM unless noted

Compounds without any hit were thinned out: in the full panel of roughly 83,000, 20% have a hit.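 Note: values are percent growth. 100 is the growth of untreated cells, values between 100 and 0 indicate rising inhibition; between -100 and 0 indicates cell death.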 Unmarked numbers belong to inactive results. The source made the active and inactive calls. Rule for the calls: active = growth percent below 10; inactive = the rest.

For the molecule `COc1cccc(CC(C)=C(c2ccc(OCCN(C)C)cc2)c2ccc(OCCN(C)C)cc2)c1`, the growth was -17% (active) in the assay with SR leukemia; -31.1% (active) in the assay on RPMI-8226 leukemia; -2.71% (active) in the assay on OVCAR-8 ovarian; 21.2% with OVCAR-5 ovarian; 70.2% with SK-OV-3 ovarian; 8.66% (active) in the assay with IGROV1 ovarian. In addition, the growth is -17.8% (active) with OVCAR-3 ovarian, 42.4% in the assay with HS 578T breast and 19% in the assay on NCI/ADR-RES ovarian.

For the molecule `CCN(CC)CCC(CNc1c2ccc(Cl)cc2nc2ccc(OC)cc12)c1ccccc1` (stereo unspecified), the growth was -6.4% (active) with SR leukemia; -23.6% (active) with RPMI-8226 leukemia; -15.1% (active) in the assay on OVCAR-8 ovarian; -9.48% (active) in the assay with OVCAR-5 ovarian; -10.5% (active) in the assay on IGROV1 ovarian; -30.5% (active) in the assay with OVCAR-3 ovarian. Also, the growth with HS 578T breast is -27.6% (active); with NCI/ADR-RES ovarian it was -1.8% (active).

Turning to `CC(C)OC(=O)N1CCOCC1`, the growth was 109% in the assay with SR leukemia; 107% with RPMI-8226 leukemia; 95.6% in the assay with OVCAR-8 ovarian; 95.5% with OVCAR-4 ovarian; 98.1% in the assay with SK-OV-3 ovarian; 115% with OVCAR-3 ovarian. Moreover, the growth was 97.5% in the assay on HS 578T breast and 108% in the assay with NCI/ADR-RES ovarian.

For the molecule `CN(C)CCOC(=O)Nc1ccccc1Cl`, the growth was 104% in the assay with SR leukemia; 93.1% with RPMI-8226 leukemia; 109% in the assay on OVCAR-8 ovarian; 121% with OVCAR-5 ovarian; 115% with SK-OV-3 ovarian; 106% in the assay with IGROV1 ovarian. The growth was 121% with OVCAR-3 ovarian, 115% in the assay with HS 578T breast and 105% with NCI/ADR-RES ovarian.

For `Cc1nc2ncccc2nc1Nc1ccc(S(=O)(=O)Nc2ccccn2)cc1`, the growth in the assay with SR leukemia was 92.2%; in the assay on RPMI-8226 leukemia, 84.5%; in the assay with OVCAR-8 ovarian it was 93.6%; in the assay with OVCAR-5 ovarian it was 103%; with OVCAR-4 ovarian, 102%; in the assay with IGROV1 ovarian it was 72.6%. The figures for the growth in the assay with HS 578T breast and with NCI/ADR-RES ovarian were 92.9% and 98.2%, respectively.

For the molecule `Cc1ccc(S(=O)(=O)NC(=O)n2cc(-c3ccncc3)c(-c3ccc(Cl)c(O)c3)n2)cc1`, the growth was 83.3% with SR leukemia; 99.9% in the assay on RPMI-8226 leukemia; 99% with OVCAR-8 ovarian; 114% in the assay on OVCAR-5 ovarian; 101% in the assay on SK-OV-3 ovarian; 112% with IGROV1 ovarian. The growth was 146% in the assay on OVCAR-3 ovarian, 107% in the assay on HS 578T breast and 104% in the assay with NCI/ADR-RES ovarian.

Turning to `COc1ccc(-c2c(-c3cc(OC)c4c(c3)OCO4)noc2N)cc1`, the growth is -7.43% (active) with SR leukemia; 23.8% in the assay on RPMI-8226 leukemia; 9.5% (active) with OVCAR-8 ovarian; 34.4% in the assay with OVCAR-4 ovarian; 4.02% (active) with SK-OV-3 ovarian; 14.6% in the assay on IGROV1 ovarian. The figures for the growth in the assay with OVCAR-3 ovarian, in the assay with HS 578T breast and with NCI/ADR-RES ovarian were -47.3% (active), 28% and 13.8%, respectively.

With `COc1cc(C2CC(c3ccc4c(c3)OCO4)=NN2C=O)cc(OC)c1OC` (stereo unspecified), the growth with SR leukemia is 33.5%; with RPMI-8226 leukemia it was 52.8%; with OVCAR-8 ovarian it was 53.9%; with OVCAR-4 ovarian, 57.7%; with SK-OV-3 ovarian, 24.7%; with OVCAR-3 ovarian, -29% (active). In addition, the growth with HS 578T breast is 8.51% (active); in the assay with NCI/ADR-RES ovarian it was 15.5%.

On to `O=C(NS(=O)(=O)c1ccccc1)n1cc(-c2ccncc2)c(-c2ccc(Cl)c(O)c2)n1`, for which the growth in the assay on SR leukemia is 97.2%; in the assay on RPMI-8226 leukemia, 97.4%; in the assay on OVCAR-8 ovarian, 105%; with OVCAR-5 ovarian, 116%; with SK-OV-3 ovarian, 102%; in the assay with IGROV1 ovarian, 96.8%. In addition, the values for the growth in the assay on OVCAR-3 ovarian, in the assay with HS 578T breast and with NCI/ADR-RES ovarian were 117%, 106% and 102%, respectively.

For `COc1ccccc1CNCCCN1C(=O)c2ccc3c4c(ccc(c24)C1=O)C(=O)N(CCCNCCCCNCCCN)C3=O`, the growth in the assay on SR leukemia is -27.1% (active); in the assay with RPMI-8226 leukemia, -9.27% (active); with OVCAR-8 ovarian it was 4.19% (active); in the assay on OVCAR-4 ovarian it was -73.8% (active); in the assay with SK-OV-3 ovarian, 9.93% (active); in the assay with IGROV1 ovarian it was -2.75% (active). Further, the growth in the assay with OVCAR-3 ovarian is -96.8% (active); with HS 578T breast, -25.1% (active); in the assay on NCI/ADR-RES ovarian, 4.5% (active).

For the molecule `COc1cc(/C=C/C(=O)N2CCN(C(=O)/C=C/c3cc(OC)c(OC)c(OC)c3)CC2)cc(OC)c1OC`, the growth is 75.2% in the assay with SR leukemia; 98.6% with RPMI-8226 leukemia; 111% with OVCAR-5 ovarian; 103% in the assay on OVCAR-4 ovarian; 116% in the assay with SK-OV-3 ovarian; 111% with IGROV1 ovarian. The growth is 117% in the assay on OVCAR-3 ovarian, 98.8% in the assay with HS 578T breast and 113% in the assay on NCI/ADR-RES ovarian.

Take `CC(C)(C)c1[nH]nc2c1C(c1cc3ccccc3[nH]c1=O)Nc1cc(C(=O)Nc3ccc(Cl)cc3)ccc1N2` (stereo unspecified): the growth with SR leukemia is 65.4%; with OVCAR-8 ovarian, 75.3%; in the assay on OVCAR-5 ovarian it was 114%; with OVCAR-4 ovarian, 32.5%; with SK-OV-3 ovarian it was 90.6%; in the assay with IGROV1 ovarian it was 59.6%. Besides, the growth is 58.4% with OVCAR-3 ovarian, 52.6% in the assay on HS 578T breast and 95.3% with NCI/ADR-RES ovarian.

As for `C=C1CCC2C3(C)COC(C)(C)OC3CCC2(C)C1C/C=C1/C(=O)OCC1Oc1ccccc1OC` (stereo unspecified), the growth with SR leukemia is 28.9%; in the assay on OVCAR-8 ovarian it was 81.1%; in the assay on OVCAR-5 ovarian, 101%; in the assay on OVCAR-4 ovarian, 60.7%; in the assay with SK-OV-3 ovarian it was 114%; in the assay on IGROV1 ovarian, 76.2%. Besides, the growth in the assay on OVCAR-3 ovarian was 31.3%; in the assay with HS 578T breast it was 113%; in the assay on NCI/ADR-RES ovarian, 85.6%.

On to `C=C1C(=O)O[C@@H]2[C@@H]3O[C@@](C)(CC/C=C(\C)CCC[C@@H]2C)[C@H](O)C[C@@H]13`, for which the growth in the assay with SR leukemia was 13.7%; in the assay with RPMI-8226 leukemia it was 7.48% (active); in the assay on OVCAR-5 ovarian, 97.5%; in the assay with OVCAR-4 ovarian it was 70.1%; with SK-OV-3 ovarian, 92%; with IGROV1 ovarian, 42.3%. The growth in the assay on OVCAR-3 ovarian was 13.9%; in the assay with HS 578T breast it was 72.1%; in the assay with NCI/ADR-RES ovarian it was 37.5%.

As for `CN1C(=O)N(C)C2C1NN=c1s/c(=C\C=C\c3ccccc3)c(=O)n12` (stereo unspecified), the growth in the assay on SR leukemia was 24.3%; with RPMI-8226 leukemia, 84.9%; in the assay on OVCAR-5 ovarian it was 85.9%; in the assay on OVCAR-4 ovarian, 81.9%; in the assay on SK-OV-3 ovarian it was 65.7%; with IGROV1 ovarian, 50.7%. For the same molecule, the figures for the growth in the assay with OVCAR-3 ovarian, in the assay on HS 578T breast and in the assay on NCI/ADR-RES ovarian were 12%, 59.6% and 36.4%, respectively.

(Values after PubChem BioAssay (NCI).)
